The values that follow come from PubChem BioAssay AID493169 (National Center for Advancing Translational Sciences (NCATS), 2011).

Results filed as inconclusive are left out. Activity calls are given as the source filed them. Calls come from the whole dose curve; as a rule, active = well fitted inhibition curve with a large enough effect; inconclusive = small, poorly fitted or top-dose-only effect; inactive = flat fitted curve, though single readings scatter.
% is set by controls: 0 for no effect and ±100 for the full control effect; potency is the fitted concentration of half-maximal effect.

A short description of the assay: CHOP2 Reporter Counterscreen Assay for Inhibitors of Ubiquitin-specific Protease USP2a.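 Note: activated enterokinase alone at 50 pM in a cell-free format rather than USP2a or CHOP2; nearly all actives have a fitted effect of over 55% in size.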 As to conditions: purified enterokinase, fluorogenic substrate, 485/531 nm; series mostly up to 38.3 µM; activity change, negative = inhibition: at the top concentration. An outline of the steps:
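Fluorescence (485/531 nm) read 10 min after adding 25nM reporter substrate to 50 pM activated EK preincubated 30 min RT with compound; Tris pH 8.0/CaCl2/CHAPS buffer. Data normalized to buffer-alone inhibition; concentration-response curves fitted.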
In general terms: Counterscreens check selectivity or assay interference.
For `CCC1=[N+](CC(=O)c2ccc(Br)cc2)CCn2c(C)ccc21`, the “activity change, negative = inhibition” value was -22% (inactive).
The same measure, in the same setting: the result for `CCn1c(COc2ccc(C)cc2)nnc1SCC(=O)Nc1ccc2c(c1)OCCO2` reads 0.498% (inactive).
On the same count and under the same terms, in the case of `Cc1cc(SCC(=O)Nc2ccccc2)nc(C)n1` it was 4.21% (inactive).
As for `O=C(Nc1cccc(S(=O)(=O)NC2=NCCC2)c1)c1cc(-c2ccco2)nc2ccccc12`, the Potency is 1.78 µM (active).
`COc1cccc(NC(=O)Cc2ccccc2)c1`: the “activity change, negative = inhibition” value was 8.41% (inactive).
On to `CCCCCCCCCCOC(=O)Cn1c(COc2ccc(OC)cc2)[n+](C)c2ccccc21`, for which the Potency is 10 µM (active).
Turning to `Nc1c(C(=O)Nc2ccc3c(c2)OCCO3)nnn1CCc1ccccc1`, the “activity change, negative = inhibition” value was -1.84% (inactive).
Still for that read-out and setting: the result for `COCCn1c(CN(Cc2ccccc2)Cc2ccccc2)nc2c1c(=O)n(C)c(=O)n2C` reads 3.98% (inactive); that for `CCSc1nc(N2CCCCC2)c2c(c1C#N)CCCC2`, 0.66% (inactive).
Same read-out and setting: in the case of `CC1(C)CC(=O)C2=C(C1)N(Cc1ccco1)C(=O)NC2(C(F)(F)F)C(F)(F)F` it was 1.05% (inactive); in that of `CCc1cc2cccc(C)c2nc1SCC(=O)N1CCN(C(=O)c2ccco2)CC1`, -3.06% (inactive).
Still for that read-out and setting: in the case of `O=C(O)c1cccc(S(=O)(=O)NNc2ccccc2C(F)(F)F)c1` it was -1.31% (inactive); in that of `COc1ccc(-n2c(SCC(=O)N3CCN(c4ccccc4)CC3)nc3c(c2=O)SCC3)cc1`, -4.64% (inactive); in that of `O=C(CSc1nc(O)cc(=O)n1-c1ccccc1)NC1CCCCC1`, -0.765% (inactive).
For `C[C@@H]1CN([C@@H](C)CO)C(=O)c2cc(NC(=O)CCC(F)(F)F)ccc2O[C@H]1CN(C)S(=O)(=O)c1ccc(Cl)cc1`, the “activity change, negative = inhibition” value is 1.64% (inactive).
The same measure, in the same setting: the result for `COC(=O)c1[nH]c(=O)c2ccccc2c1OCc1ccccc1` reads 3.7% (inactive); that for `O=C(O)/C=C/c1ccc(S(=O)(=O)Nc2ccccc2C(=O)Nc2ccc(F)cc2)cc1`, -6.94% (inactive).
Still for that read-out and setting: the result for `Cc1ccc2oc(=O)c3cnn(CC(=O)NCCCOC(C)C)c3c2c1` reads -0.662% (inactive); that for `CCn1nnnc1SCC(=O)Nc1cccc(C)n1`, 6.12% (inactive); that for `COc1cccc(C(=O)NCc2ccc3[nH]c(C)cc3c2)c1`, 3.71% (inactive).
In the case of `CCCC(c1nnnn1Cc1ccc(OC)cc1)N1CCC(C(N)=O)CC1` (stereo not given), the “activity change, negative = inhibition” value was 1.02% (inactive).
Same read-out and setting: the result for `Cc1ccc(NC(=O)CCC(=O)OC(C)C(=O)c2ccccc2)cc1` (stereo not given) reads -2.47% (inactive).
For `O=C(COC(=O)c1cc(-c2ccc(Cl)s2)nc2ccccc12)NCc1ccco1`, the Potency was 10 µM (active).
Same read-out and setting: in the case of `Nc1c(C(=O)NC2CC2)sc2nc3c(c(-c4ccco4)c12)CC/C3=C/c1ccco1` it was 2.24 µM (active); in that of `Cc1ccc(S(=O)(=O)N2[C@@H](c3ccc(C(C)(C)C)cc3)C(C(=O)O)=CC[C@H]2c2ccc(Cl)cc2)cc1`, 10 µM (active).
With `CCN(C[C@H]1N[C@@](CC)(C(=O)OC)[C@H]2C(=O)N(Cc3ccccc3)C(=O)[C@@H]12)C(=O)Nc1ccc(C)cc1`, the “activity change, negative = inhibition” value was -3.12% (inactive).
On the same count and under the same terms, in the case of `CC12CN3CC(C)(CN(C1)C3c1ccc(Cl)cc1Cl)C2O` (stereo not given) it was 2.93% (inactive).
For `C#CCOCCOCCOCCNc1nc(N2CCN(C(=O)CCCCCCCCCCNC(=O)Cn3cc(CCCCCN)nn3)CC2)nc(N2CCN(C(=O)CCCCCCCCCCNC(=O)[C@H]([C@@H](C)CC)n3cc(CCCCCN)nn3)CC2)n1`, the Potency was 5.62 µM (active).
`Cc1n[nH]c(C)c1S(=O)(=O)N1CCCC(C(=O)NC2CCCc3ccccc32)C1` (stereo not given): the “activity change, negative = inhibition” value is 0.0618% (inactive).
As for `COc1ccc(-n2c(=S)[nH]c3cc(C(=O)NCc4ccc(F)cc4)ccc3c2=O)c(OC)c1`, the “activity change, negative = inhibition” value was -1.81% (inactive).
Still for that read-out and setting: in the case of `CCOC(=O)N1CCN(C(=O)CN(c2ccc(Oc3ccccc3)cc2)S(C)(=O)=O)CC1` it was -1.23% (inactive).
On the same count and under the same terms, in the case of `Cc1ccc(C(=O)N(c2c(C)n(C)n(-c3ccccc3)c2=O)C(C)C)cc1` it was -2.46% (inactive); in that of `O=C(CCn1c(=O)c2ccccc2n(Cc2ccccc2)c1=O)NCc1ccc2c(c1)OCO2`, -8.97% (inactive).
On the same count and under the same terms, in the case of `O=C(CC1Oc2ccccc2NC1=O)NCc1ccc(Cl)cc1` (stereo not given) it was -6.43% (inactive).
`Cc1ccc(NC(=O)CSc2nc(O)cc(=O)n2-c2ccc(C)cc2)cc1`: the “activity change, negative = inhibition” value was -0.867% (inactive).
The same measure, in the same setting: in the case of `COc1ccc2[nH]c(=O)c(CN(Cc3ccco3)Cc3nnnn3Cc3ccccc3)cc2c1` it was 0.775% (inactive); in that of `Nc1nc(NCCO)nc(NCC2CCCO2)c1[N+](=O)[O-]` (stereo not given), 2.32% (inactive); in that of `O=C(CSc1nc2ccccc2s1)NCCCN1CCOCC1`, -0.586% (inactive).
In the case of `COc1c(/C=C2\SC(=Nc3ccccc3Cl)NC2=O)cccc1[N+](=O)[O-]`, the “activity change, negative = inhibition” value is -9.15% (inactive).
On the same count and under the same terms, the result for `COc1cc(C(=O)OC2CCCCC2=O)cc(OC)c1C` (stereo not given) reads -5.18% (inactive).
